D2 PAM-1: human D2 receptor positive allosteric modulation; P14416; DiscoveRx D2 beta-arrestin cells, luminescence, 90 min; 100% = 57 uM dopamine signal; potentiation, % (test concentration not listed); actives 0.23% (n = 360,000); in the data active means potentiation above about 50%; inconclusive means mostly about 30% to 49%
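PathHunter D2 cells, attached overnight at 37 deg C, received compound in DMSO plus dopamine at EC20 (50 nM final) for 90 min at 37 deg C. Beta-arrestin recruitment was read as luminescence after 1 h with detection reagent at ambient temperature.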
D2 ag-1: agonists of human D2 dopamine receptor; P14416; activation, % at 2 µM; HEK293 T-REx D2 cells, calcium flux agonist mode; actives 0.53% (n = 340,000);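 active means activation over 3 SD above normal in the single-dose calcium agonist read, cut at about 30% in these data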; further: 0% is about no effect
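HEK293 Trex D2 cells, tetracycline-induced, o/n 30 C 5% CO2; no-wash Ca dye, RT 30–90 min; 10-cycle baseline, 23 nl cpd added, kinetic Ca read 180 s; agonist hits = positive Ca response.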
D2 ag-2: agonists of human D2 dopamine receptor (beta-arrestin) | activation, % (no concentration beside the values) | P14416 | DiscoveRx PathHunter D2 beta-arrestin, luminescence, 90 min; 100% = 57 uM dopamine signal | actives 0.084% (n = 360,000); in the data active means activation above about 40%; inconclusive means between about 15% and that limit
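DiscoveRx PathHunter D2 beta-arrestin cells (2,100/well) attached overnight, then compound-stimulated 90 min at 37 C in HBSS/10 mM HEPES/0.1% Tween-20 buffer; beta-galactosidase complementation read by luminescence after 1 h at ambient temperature. Dopamine 57 uM final (EC100) as control.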
D2 antag: antagonists of human D2 dopamine receptor; P14416; HEK293 TREx D2 cells, calcium flux, dopamine EC80; actives 2% (n = 340,000); inhibition, % at 10 µM; in the data active means inhibition above about 30%; inactive means below that, where a call was filed; further: 0% is about no effect
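Calcium flux kinetic readout in an inducible HEK293 TREx D2 line plated overnight at 30 C. After 180 s compound exposure, an EC80 dopamine challenge follows with another 180 s kinetic read to detect antagonism.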
D2 PAM-2: D2 dopamine receptor (human) potentiation. P14416. HEK293 T-REx D2, calcium flux, EC20 dopamine potentiation. potentiation, % at 10 µM. actives 0.34% (n = 340,000);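 active means potentiation over 3 SD above the plate norm, cut at about 30% in these data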; further: 0% is about no effect
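Using a no-wash calcium dye in inducible, force-coupled HEK293 Trex cells expressing D2, we tracked fluorescence each second for 180 s after compound, then for 180 s after EC20 dopamine to detect augmented signalling.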
D3 ag: activates human D3 dopamine receptor beta-arrestin recruitment; actives 4% (n = 2,300); AID 720506; Potency, µM (doses to about 76.9 µM), inactives show top-dose activation, actives largely listed as activators; shares compounds with D2 ag-1; DiscoveRx D3 beta-arrestin cells, luminescence, 90 min;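 further: potency means the concentration at half of the fitted maximal effect; 100% = dopamine control response; nearly all actives have a fitted effect of over 70% in size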
Target sequence (P35462 whole entry, looked up): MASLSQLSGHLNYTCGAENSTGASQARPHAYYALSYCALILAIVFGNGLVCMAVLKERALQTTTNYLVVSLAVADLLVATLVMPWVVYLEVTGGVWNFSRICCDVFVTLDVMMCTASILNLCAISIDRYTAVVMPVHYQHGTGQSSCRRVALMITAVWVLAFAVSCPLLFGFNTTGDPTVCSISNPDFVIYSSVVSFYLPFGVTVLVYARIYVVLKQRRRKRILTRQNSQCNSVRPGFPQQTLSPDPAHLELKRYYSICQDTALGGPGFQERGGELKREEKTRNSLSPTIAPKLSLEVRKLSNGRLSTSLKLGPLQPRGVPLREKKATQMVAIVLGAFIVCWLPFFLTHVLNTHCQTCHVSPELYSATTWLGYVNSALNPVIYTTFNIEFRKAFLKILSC
D2 ag-3: activates human D2 dopamine receptor in D3 counterscreen; shares compounds with D2 ag-1; AID 720507; Potency, µM (highest dose often 76.9 µM), for inactives: at the highest dose activation, actives largely listed as activators; DiscoveRx PathHunter D2 beta-arrestin, luminescence, 90 min; response scale: percent relative to full dopamine signal; actives 5.9% (n = 2,300); further: potency means the concentration at half of the fitted maximal effect; % of control where 0% means no effect; nearly all actives have a fitted effect of over 70% in size
An asterisk follows results filed as active; ? = inconclusive; . = no result shown; ! = not active in a repeat. Only some compounds are listed: those with a hit (about 2.4% of all), similar ones and a draw of the others. Unless noted, the call rests on the fitted dose curve; in most records, active means well fitted activation curve with a large enough effect; inconclusive means small, poorly fitted or top-dose-only effect; inactive means flat fitted curve, though single readings scatter.

SMILES	D2 PAM-1	D2 ag-1	D2 ag-2	D2 antag	D2 PAM-2	D3 ag	D2 ag-3
O=C(CN1CCN(c2ccccn2)CC1)Nc1ccc(F)cc1F	-1	59*	11	25	-17	30%	?
CCN1CCN(c2ncnc3sc(C)c(-c4ccccc4)c23)CC1	12	18	?	-15	.	5%	18µM*
OC(COc1ccc(Br)cc1)CN1CCN(c2ccccc2)CC1 (centres undefined)	-14	61*	-3	81*	-18	?	?
CC(C(O)c1ccc(O)cc1)N1CCC(Cc2ccccc2)CC1 (centres undefined)	-34	33*!	-3	77*	-26	-19%	3%
O=C(c1ccco1)N1CCN(C/C=C/c2ccccc2)CC1	?	89*	41*	1	-28	?	?
CCCCn1c(/C=C/c2ccco2)nc2ccccc21	-10	40*	-2	64*	-18	-6%	-1%
CCn1c(N2CCN(S(=O)(=O)c3ccccc3C(F)(F)F)CC2)nc2ccccc21	2	3	?	15	-3	13µM*	?
O=C(c1cccs1)N1CCN(Cc2ccncc2)CC1	3	63*	14	21	-20	13%	?
Cc1cccc(N2CCN(C(=O)CCC(=O)N3CC(C)Oc4ccc(C)cc43)CC2C)c1 (centres undefined)	-1	1	-5	11	9	.	.
Cn1c(C(=O)NCCCN2CCN(c3ccccc3F)CC2)cc2c(=O)[nH]c3ccccc3c21	14	71*	?	105*	-24	10%	29%
COc1ccc(/C=N\NC(=O)CCN2CCN(c3ccccc3)CC2)cc1OC	-27	75*	3	56*	-30	15%	21%
CCOC(=O)[C@H]1[C@H]2COc3cc(OC)ccc3[C@@H]2N2C(=O)CN(Cc3ccco3)C(=O)[C@@]12C	-2	0	1	-5	6	-5%	-4%
Cc1c(N=c2scc(-c3ccccc3)n2C)c(=O)n(-c2ccccc2)n1C	-6	66*	?	76*	-16	-1%	?
Cc1ccc(N2CCN(C(=O)c3c(C)oc4nc(C)nc(N5CCCC5)c34)CC2)c(C)c1	.	1	.	.	4	.	.
CCN1CCc2c(sc(NC(=S)NC(=O)c3ccc(Cl)cc3)c2C(N)=O)C1	-19	44*	-10	-12	-12	-4%	-10%
CCN(C(=O)C1CCN(S(=O)(=O)c2cc(Br)cc3c2N(C(C)=O)CC3)CC1)c1cccc(C)c1	.	0	.	.	-3	.	.
Cc1ccccc1C(=O)c1cccn1CC(=O)NC1CCCC(C)C1C (centres undefined)	-14	0	-6	-2	-2	.	.
COc1cc(NC(=O)C2CCC(CNc3c(N4CCCCC4)c(=O)c3=O)CC2)cc(OC)c1 (centres undefined)	-1	.	5	.	4	.	.
Cc1ccc(S(=O)(=O)N2CCN(CC(=O)N3CCOCC3)CC2)cc1	-3	0	-8	-6	10	.	.
Cc1cccc(CC(=O)Nc2cccnc2)c1	-19	30	0	2	1	-11%	2%
O=C(CCNS(=O)(=O)c1ccc2c(c1)CCN2C(=O)C1CC1)Nc1ccc(Cl)cc1	.	-2	.	.	-6	.	.
CN=c1scc(C)n1/N=C/c1cc(Br)c(O)c(OC)c1	5	1	1	-31	-4	.	.
COc1cccc2c1cc1c(=O)n(CC(=O)N3CCCCC3)nc(C)n12	.	5	.	.	1	.	.
CCOc1ccccc1NC(=O)c1ccc2c(c1)CCN2S(C)(=O)=O	.	0	.	.	-2	.	.
C#CCN1c2ccccc2Sc2cccnc21	-7	-1	-2	19	15	.	.
SMILES	D2 PAM-1	D2 ag-1	D2 ag-2	D2 antag	D2 PAM-2	D3 ag	D2 ag-3
CC(C)c1ccc(NC(=O)C2CCCN(S(=O)(=O)c3cccc4cccnc34)C2)cc1 (centres undefined)	.	1	.	.	17	.	.
CCOC(=O)CNC(=O)Cn1cnc2c(nnn2-c2ccccc2)c1=O	-3	0	1	-7	14	.	.
COc1ccccc1NC(=O)CN1CCN(c2ccccc2)CC1	-6	49*	5	39*	-29	-3%	9%
CCCCN(C)C(=O)c1nc2ccccn2c1CN1CCN(c2ccccn2)CC1	-11	53*	1	5	-25	29%	11%
COc1ccc(N=C2NC(=O)S/C2=C\c2ccc(N(C)C)cc2)cc1	-47	14	-5	-15	-20	-25%	-13%
COc1ccc(-c2nc(CN3CCN(C(=O)c4ccco4)CC3)c(C)o2)c(F)c1	15	61*	?	25	-16	?	?
COc1ccc(CCCc2nnc(SCC(=O)Nc3cc(F)ccc3C)o2)cc1	.	-2	.	.	6	.	.
Cc1ccc(C)c(CSc2nnc3[nH]c(=O)cc(-c4ccccc4)n23)c1	.	0	.	.	3	.	.
CC(C)(C)C1CCC(OCC(O)CN2CCN(c3ccccn3)CC2)CC1 (centres undefined)	20	62*	?	63*	-32	0.63µM*	20µM*
CCOc1ccc(-c2nonc2NC(=O)c2oc3c(C)c(C)ccc3c2C)cc1OCC	.	0	.	.	6	.	.
Cc1ccc(S(=O)(=O)N2CCOCC2)cc1NC(=O)CNCc1ccccn1	-4	52*	?	33*	-12	7.9µM*	?
Cc1cccc(NS(=O)(=O)c2ccc3c(c2)OCC(C(=O)N2CCCC2)O3)c1C (centres undefined)	.	0	.	.	12	.	.
COc1ccc(NC(=O)COC(=O)CNC(=O)c2cccs2)cc1Cl	0	-2	5	8	0	0%	2%
C[C@@H](CN1CCC(Cc2ccccc2)CC1)[C@@H](O)c1ccc(O)cc1	6	.	-4	.	.	7%	27%
COc1ccc(-c2nnc(NC(=O)c3ccc(F)cc3)o2)cc1	1	-1	-6	34*	-13	.	.
Cc1ccccc1NC(=O)CN1CCN(C(=O)c2ccco2)CC1	4	44*	11	-15	-11	-6%	22%
O=S(=O)(c1ccc(NC(=S)N/N=C/c2c3ccccc3cc3ccccc23)cc1)N1CCOCC1	-12	0	2	24	8	29%	13%
Cc1ccc(NC(=O)OCCN2CCN(Cc3ccccc3)CCC2=O)cc1	-5	50*	0	43*	-12	8%	?

Compound activity: PubChem, National Center for Advancing Translational Sciences (NCATS)
